In the library only some 18% were active in any assay of this set; here they are far more common.
LDHA inh: blocks human lactate dehydrogenase A; purified LDHA, NADH/diaphorase-resazurin fluorescence; active compounds read low; activity change, % (values are at about 110 or 230 µM); 0.15% of 480,000 active; AID 1347041; in the data active means activity change below about -30%; inconclusive means mostly about -25% to -30%;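 further: plate controls were DMSO wells for no effect and wells without enzyme for full effect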
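Remaining NADH was detected by diaphorase (0.133 mg/mL) converting 37 µM resazurin to fluorescent resorufin, read at 0 and 20 minutes. The preceding 5-minute room-temperature reaction used 2 nM LDHA, 0.2 mM sodium pyruvate and 0.06 mM NADH at pH 7.4.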
DT40 TDP1 CPT: growth inhibition of DT40 Tdp1-/-;hTDP1 cells with camptothecin (screen for TDP1 inhibitors). Potency, µM (top dose mostly 46.2 µM), without a hit: at the top dose activity change, negative = growth inhibition, hits mostly inhibitors. AID 686979. 12% of 420,000 active. chicken DT40 Tdp1-/-;hTDP1 cells + 20 nM CPT, ATP luminescence, 48 h; further: potency means the concentration at half of the fitted maximal effect; nearly all actives have a fitted effect of over 55% in size
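Chicken DT40 Tdp1-/- cells stably complemented with human TDP1 were seeded at 400 cells/well in medium containing 20 nM camptothecin, exposed to pin-transferred compounds, and grown at 37 °C for at least 48 hr. Viability was read as ATP luminescence.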
IL1B secr inh: blocks inflammasome-driven IL-1 beta release; activity change, % at 57.5 µM; THP-1 LPS/ATP IL-1B secretion, AlphaLISA, 16 h; active compounds read low; 4.7% of 360,000 active; in the data active means activity change below about -50%; inconclusive means mostly about -30% to -49%
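THP-1 cells pretreated 1 hr with compounds (up to 57.5 uM final), then stimulated with LPS (250 ng/mL final) plus ATP (1.25 mM final); secreted IL-1B measured by AlphaLISA after 16 hr, decreased signal indicating inhibition.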
TDP1 cell noCPT: qHTS for Inhibitors of human tyrosyl-DNA phosphodiesterase 1 (TDP1): qHTS in cells in absence of CPT; DT40 Tdp1-/- hTDP1 cells, no CPT, ATP luminescence, 48 h; Potency, µM (top dose mostly 46.2 µM), without a hit: at the highest dose activity change, negative = growth inhibition, hits mostly inhibitors; 15% of 420,000 active; AID 686978, 2013; further: potency means the concentration at half of the fitted maximal effect; nearly all actives have a fitted effect of over 55% in size
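Luminescent ATP content (CellTiter-Glo) served as the growth readout. Knockout chicken DT40 cells expressing human TDP1 were exposed to compounds without camptothecin for a minimum 48 hr at 37 °C.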
VP16 counter: counter-screen for ROR gamma inhibitors: Gal4-VP16 reporter. Potency, µM (highest dose often 53.6 µM), for the others: top-dose activity, negative = inhibition, actives largely listed as inhibitors. 3.5% of 310,000 active. AID 2546. Drosophila S2 Gal4-VP16 UAS-luciferase, luminescence, 20 h;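 further: Gal4-VP16 expression switched on by copper sulfate through the metallothionein promoter; potency means the concentration at half of the fitted maximal effect; nearly all actives have a fitted effect of over 50% in size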
RORg inh: blocks mouse ROR gamma transcriptional activity. P51450. Drosophila S2 Gal4-RORgamma UAS-luciferase reporter, 20 h. Potency, µM (titrated, usually from 53.6 µM), for the others: at the highest dose activity change, negative = inhibition, actives largely listed as inhibitors. 5.4% of 310,000 active. AID 2551; further: potency means the concentration at half of the fitted maximal effect; nearly all actives have a fitted effect of over 60% in size
Target sequence (P51450 whole entry, looked up, the tested form may be a part): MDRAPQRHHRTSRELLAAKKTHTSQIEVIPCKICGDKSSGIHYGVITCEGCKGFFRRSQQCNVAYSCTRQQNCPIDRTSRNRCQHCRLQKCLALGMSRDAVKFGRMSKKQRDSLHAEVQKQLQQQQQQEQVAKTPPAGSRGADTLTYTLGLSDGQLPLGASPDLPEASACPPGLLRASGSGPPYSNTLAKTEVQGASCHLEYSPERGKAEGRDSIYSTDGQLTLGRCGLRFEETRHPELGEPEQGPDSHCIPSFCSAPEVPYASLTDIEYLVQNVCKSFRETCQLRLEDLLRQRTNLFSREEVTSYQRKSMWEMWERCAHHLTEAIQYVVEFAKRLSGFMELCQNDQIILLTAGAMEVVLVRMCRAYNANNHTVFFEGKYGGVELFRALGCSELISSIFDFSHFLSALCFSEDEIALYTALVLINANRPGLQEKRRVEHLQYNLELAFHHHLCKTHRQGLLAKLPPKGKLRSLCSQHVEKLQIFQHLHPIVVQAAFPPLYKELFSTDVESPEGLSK
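Luminescence from a UAS-regulated Photinus luciferase reporter in stably transfected Drosophila Schneider cells is measured; decreased signal marks ROR gamma inhibition. Fusion expression is induced by 700 uM copper sulfate for 20 hr.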
An asterisk follows results filed as active; ? = inconclusive; / = no result shown; ! = not active in a repeat; [ ] = another dose, or the depositor's remark. Unless noted, the call rests on the fitted dose curve; in most records, active means well fitted curve in the direction sought with a large enough effect; inconclusive means small, poorly fitted or top-dose-only effect, or another doubt; inactive means no such curve, though single readings can be large; an effect the other way counts as inactive or inconclusive. Unless noted, on the % scale 0 is the no-effect control and ±100 the full control effect.

SMILES	LDHA inh	DT40 TDP1 CPT	IL1B secr inh	TDP1 cell noCPT	VP16 counter	RORg inh
COc1ccc(N=Cc2c(O)ccc3ccccc23)cc1	-4.6	-25.1%	-6.2	-6.2%	-23.9%	?
CCn1c(/C=C2\C(=O)Nc3ccccc32)nc2ccccc2c1=O	-5.2	?	?	16.4µM*	-5.8%	13.1%
CCOC(=O)c1c(-c2ccc(C)cc2)csc1NC(=O)c1cc(=O)c2cc(Cl)ccc2o1	3.1	2.2%	/	4.61µM*	/	/
O=C(NCc1ccccc1)c1cc(C2CCCN(S(=O)(=O)c3cccc4cccnc34)C2)on1 (stereo unspecified)	-3.9	?	14.7	?	/	/
Nc1c(C(=O)NC2CCCC2)nnn1-c1ccccc1	6.1	/	/	/	/	/
O=C(N/N=C/c1cccs1)c1ccc2ccccc2c1	-0.1	14.6µM*	-18.7	20.6µM*	5.62µM*	3.98µM*
N#Cc1nc(COc2cccc(Cl)c2)oc1NCc1ccc2c(c1)OCO2	-0.1	/	/	/	/	/
O=C(CSc1c2c(nc3ccc(Cl)cc13)CCCC2)NCCCN1CCOCC1	-4.1	?	-92.9*	?	-0.4%	?
COc1ccc(C2c3cc4c(cc3OC(NNC(N)=O)C2C)OCO4)cc1 (stereo unspecified)	1.0	?	16.0	?	/	/
O=C(CCCCCBr)N1CCC(CC2CC(c3ccc(Cl)cc3)=NO2)(C(=O)NCC2CCCCC2)CC1 (stereo unspecified)	4.0	-28.8%	-18.5	?	-0.7%	?
CCN(CC)c1ccc(/C=N/N(c2ccccc2)c2ccccc2)c(O)c1	11.9	?	-23.9	?	?	?
CCCNC(=O)c1cc(C2CCCN(C(=O)c3ccc4ccccc4c3)C2)on1 (stereo unspecified)	0.6	18.4µM*	16.1	23.1µM*	/	/
CCOCCCNC(=O)C(NC(=O)c1ccc(CC)cc1)C(C)C (stereo unspecified)	-0.3	/	/	/	/	/
CCOC(=O)Nc1ccc2c(c1)Cc1cc([N+](=O)[O-])ccc1-2	-3.2	?	-8.7	?	/	/
O=C(COC(=O)c1ccc2c(c1)NC(=O)CS2)Nc1cccc(Cl)c1	7.9	/	/	/	/	/
O[C@@H]1CN(C2CCCCC2)CC[C@H]1N1CCN(CCc2ccccc2)CC1	-7.6	0.7%	-2.3	?	-4.2%	-15.7%[1.91 µM]
CCCN1C(=O)c2[nH]nc(-c3ccccc3O)c2C1c1cccc(OCc2ccccc2)c1 (stereo unspecified)	-2.3	20.6µM*	/	9.2µM*	/	/
O=C(O)c1cccnc1Sc1ccccc1F	-9.0	/	/	/	/	/
O=[N+]([O-])c1ccc(N2CCN(c3ccc([N+](=O)[O-])cc3CO)CC2)c(CO)c1	-1.0	2.31µM*	-23.7	2.91µM*	6.31µM*	?
COc1ccc(C(C(=O)NC(C)(C)C)N(C(=O)CCC(=O)Nc2cc(C)on2)c2cc(C)cc(C)c2)cc1 (stereo unspecified)	1.4	?	-1.9	20.6µM*	26.6%	?
CCOC(=O)C1=CCN(S(=O)(=O)c2ccccc2C)C1c1ccccc1 (stereo unspecified)	-4.0	29.1µM*	15.9	18.4µM*	/	/
CCN(C(=O)C(C)OC(=O)CCCNC(=O)c1ccc(Cl)cc1)c1ccccc1 (stereo unspecified)	-2.9	?	-3.0	20.6µM*	/	/
CCOC(=O)c1cc(-c2ccncc2)nc2ccccc12	0.2	/	/	/	/	/
CCn1cc(S(=O)(=O)N2CCN(c3ccccc3C)CC2)cn1	3.9	/	/	/	/	/
CC(=O)Nc1ccc(OCCS(C)(=O)=O)cc1	-0.7	/	/	/	/	/
SMILES	LDHA inh	DT40 TDP1 CPT	IL1B secr inh	TDP1 cell noCPT	VP16 counter	RORg inh
CC1Nc2ncnc(N3CCc4ccccc4C3)c2N(Cc2ccccc2)C1=O (stereo unspecified)	-5.0	20.6µM*	-22.7	?	/	/
COC(=O)c1ccc(NC(=O)COc2c(C)[nH]ccc2=O)cc1	0.2	/	/	/	/	/
Oc1ccc2ccccc2c1C=Nc1ccc(F)c(F)c1F	73.2	/	/	/	/	/
Cc1cccc(N(C)C(=O)c2cc(S(=O)(=O)N3CCCC3)cn2C)c1	-2.1	-0.4%	-9.2	-26.6%	-1.7%	-4.8%
COc1ccccc1N1CCN(S(=O)(=O)CCNC(=O)Cc2ccc(Cl)cc2)CC1	-7.4	?	/	23.1µM*	/	/
Cc1onc(-c2c(Cl)cccc2Cl)c1C(=O)c1ccccc1	-1.0	23.1µM*	21.8	20.6µM*	-15.0%	0.6%
Oc1ccc(/C=N/N2CCOCC2)c(O)c1O	27.3	4.11µM*	-19.3	4.11µM*	-3.4%	0.6%
O=C(O)c1ccc(-c2nc(-c3ccccc3)c(-c3cccs3)[nH]2)cc1	-6.6	15.2%	32.2	11.1%	4.2%	21.2%
Cn1c(SCC(=O)NC(C)(C)C)nnc1-c1ccc(C(C)(C)C)cc1	-2.2	?	21.2	23.1µM*	?	-6.6%
Cc1ccn(CCC(=O)NC2CCCc3c2cnn3-c2cccc(C)c2C)n1 (stereo unspecified)	-0.6	?	9.7	-0.6%	?	15.0%
Cc1nn(C(C)C)c(C)c1NC(=O)c1cc2occc2n1Cc1ccccc1Cl	8.9	/	/	/	/	/
CCN1CCN(C(=O)NC(c2ccc(C)c(F)c2)C(Cl)(Cl)Cl)CC1 (stereo unspecified)	4.2	/	/	/	/	/
CC(=O)Nc1cc(-c2ccc(N(C)C)cc2)cn2c(-c3ccc(F)cc3)cnc12	3.1	?	-5.7	?	/	/
Cc1nnc(NC(=O)CCc2ncc(-c3ccccc3)o2)s1	-14.7	/	/	/	/	/
O=C(Nc1nc2ccccc2[nH]1)c1ccc(Cl)c(S(=O)(=O)N2CCCC2)c1	-3.3	18.4µM*	-58.6*	16.4µM*	8.91µM*	6.31µM*
O=C(CO)N/N=C/c1c2ccccc2cc2ccccc12	9.3	1.1%	-29.2	0.3%	0.3%	-14.7%
CCC(C)(C)n1nnnc1C(c1ccc(C)cc1)N1CCC(C)CC1 (stereo unspecified)	-0.8	13µM*	-4.8	?	?	-32.8%
CCCCOc1ccc(CNC(=O)Cc2ccc(NC(=O)N3CCSc4ncccc43)cc2)cc1	-7.6	?	/	?	/	/
Cc1c(C)c2ccc(OCC(=O)Nc3cccnc3)c(C)c2oc1=O	0.3	?	9.4	18.4µM*	16.6%	1.5%
Clc1ccc(C2=NNC(=NCc3ccc4c(c3)OCO4)SC2)cc1	-1.0	10.3µM*	?	5.8µM*	?	?
COc1cc(CN2C(=O)C(=O)c3cc(C)ccc32)ccc1OCCC(C)C	3.4	/	/	/	/	/
c1ccc2c(c1)nc(NCc1ccc3c(c1)OCO3)n2CCN1CCOCC1	-2.5	-14.1%	0.0	-6.9%	8.9%	-1.5%
COCCCn1c(SCC(=O)NCc2ccccc2)nc2ccccc2c1=O	-0.6	?	-5.6	?	-7.5%	10.6%
COc1ccc(-c2nn(-c3ccccc3)cc2C(=O)Nc2ccc(C(=O)O)cc2)cc1	-6.5	1.5%	-26.3	?	16.1%	?
O=C(O)CCS(=O)(=O)c1nc(-c2cccs2)cc(C(F)(F)F)n1	-4.6	10.3µM*	-28.9	14.6µM*	?	?
CCc1ccc(NC(=O)CSc2nnc(-c3ccccc3)n2C)cc1	-3.3	15.8µM*	/	-1.7%	/	/
COc1cc(/C=N/NC(=O)c2cccnc2)ccc1OS(=O)(=O)c1cc(C)ccc1C	-7.0	?	-75.9*	23.1µM*	?	-58.1%

Screens: PubChem BioAssay, National Center for Advancing Translational Sciences (NCATS)
